Growth data for 14 compounds are collected here from PubChem BioAssay (NCI).

The panel holds about 83,000 compounds, 20% with a hit somewhere; the sample as a whole holds those more often.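 How to read the values: 0–100, growth inhibition (40 = 60% inhibited); 0, no net growth; -100 to 0, cell death (-40 = 40% of starting cells died; -100 = all dead).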 Values without a mark were called inactive. Active and inactive are the calls of the source. The calls were made as follows: active = growth percent below 10; inactive = the rest.

Some test systems named below: NCI-H23 lung; NCI-H322M lung; HOP-62 NSCLC; NCI-H460 lung; HOP-92 NSCLC; NCI-H522 lung; A549/ATCC NSCLC; 786-0 renal; COLO 205 colon; NCI-H226 lung.
Common to all, as to assay: NCI-60 one-dose screen, 48 h (100 = growth as untreated, 0 = no growth, -100 = all killed)
Holding throughout (details): 10 µM unless noted

Take `N#Cc1c(-c2ccccc2Cl)cc(-c2c[nH]c3ccccc23)[nH]c1=O`: the growth is 69.9% in the assay on NCI-H23 lung; 72.9% in the assay with NCI-H322M lung; 67.2% with HOP-62 NSCLC; 65.9% with NCI-H460 lung; 44.9% in the assay on HOP-92 NSCLC; 70.8% in the assay with NCI-H522 lung. The growth is 77.5% in the assay with A549/ATCC NSCLC, 68.8% in the assay on 786-0 renal and 114% with COLO 205 colon.

For the compound `Nc1cccc(SCc2cc3ccccc3[nH]c2=O)c1`, the growth in the assay with NCI-H23 lung is 73.5%; with NCI-H322M lung it was 73.3%; in the assay on HOP-62 NSCLC it was 42.7%; in the assay on NCI-H460 lung, 20%; in the assay on HOP-92 NSCLC it was 74.6%; in the assay on NCI-H522 lung, 43.6%. For the same compound, the figures for the growth with A549/ATCC NSCLC, with 786-0 renal and in the assay on COLO 205 colon were 33.2%, 47.3% and 29%, respectively.

Consider `O=C(Cn1c2c(sc1=O)[C@H]1[C@@H](O)[C@@H](O)[C@H](O)[C@@H]1CS2)N1CCOCC1`, for which the growth in the assay on NCI-H23 lung was 105%; with NCI-H226 lung it was 101%; in the assay on HOP-62 NSCLC it was 92.7%; with NCI-H522 lung, 91.7%; in the assay with A549/ATCC NSCLC, 106%; in the assay with 786-0 renal, 98.7%. In addition, the growth in the assay on COLO 205 colon was 116%.

In the case of `Brc1ccc(N/N=C/c2c[nH]c3ccc(Br)cc23)nc1`, the growth in the assay with NCI-H23 lung was -58.2% (active); in the assay on NCI-H322M lung, 17.6%; in the assay with HOP-62 NSCLC, -16.7% (active); in the assay with NCI-H460 lung, -75.3% (active); with NCI-H522 lung it was -55.5% (active); in the assay with A549/ATCC NSCLC it was 0.0958% (active). The growth is -23.8% (active) with 786-0 renal and -89.1% (active) in the assay on COLO 205 colon.

Consider `C#CCOc1cc(N(CC)CC)ccc1C(C(=O)NC(C)(C)C)N(C(=O)C1CCc2cc(F)ccc2O1)c1ccc(F)cc1` (configuration not stated), for which the growth is 43.5% with NCI-H226 lung; 70.6% with NCI-H322M lung; 70.2% in the assay on HOP-62 NSCLC; 36.7% in the assay on NCI-H460 lung; 39.8% with HOP-92 NSCLC; 43.1% in the assay on NCI-H522 lung. The values for the growth in the assay on A549/ATCC NSCLC, with 786-0 renal and in the assay with COLO 205 colon were 39.8%, 52.8% and 32.4%, respectively.

For the compound `O=[N+]([O-])c1ccc(/C=C/c2nc3ccccc3n3c(=S)[nH]nc23)cc1`, the growth with NCI-H226 lung was 65.3%; in the assay with NCI-H322M lung, 84.1%; in the assay on HOP-62 NSCLC, 80.2%; with NCI-H460 lung, 78%; with HOP-92 NSCLC it was 68.2%; in the assay on NCI-H522 lung, 63.6%. For the same compound, the growth in the assay with A549/ATCC NSCLC was 77%; with 786-0 renal it was 102%; with COLO 205 colon it was 104%.

For `CCN(CC)c1ccc(/C=N/Nc2nc(-c3ccc(Br)cc3)cs2)c(O)c1`, the growth with NCI-H226 lung was 31.7%; in the assay with NCI-H322M lung, 96.9%; with HOP-62 NSCLC it was 110%; in the assay on NCI-H460 lung it was 89.3%; in the assay on HOP-92 NSCLC, 104%; in the assay on NCI-H522 lung it was 17%. Besides, the growth is 90.5% in the assay with A549/ATCC NSCLC, 49.9% with 786-0 renal and 58.3% with COLO 205 colon.

Consider `CC1(C)CC[C@]2(C(=O)O)CC[C@]3(C)C(=CCC4[C@@]5(C)C[C@@H](O)[C@@H]6OC(c7cccc(Br)c7)OC[C@@]6(C)C5CC[C@]43C)C2C1` (some centres not stated), for which the growth in the assay on NCI-H226 lung is 46.4%; in the assay with NCI-H322M lung it was 38.7%; in the assay on HOP-62 NSCLC, 47.6%; in the assay with NCI-H460 lung it was 20.2%; with HOP-92 NSCLC, 25.2%; in the assay with NCI-H522 lung, 16.3%. Also, the growth was 23% with A549/ATCC NSCLC, 52.7% with 786-0 renal and -31.4% (active) in the assay on COLO 205 colon.

On to `C#CCOc1cc(N(CC)CC)ccc1C(C(=O)NC(C)(C)C)N(C(=O)C1CCc2cc(F)ccc2O1)c1ccc(Br)cc1` (configuration not stated), for which the growth was 81.2% with NCI-H226 lung; 82.5% in the assay with NCI-H322M lung; 77.1% in the assay with HOP-62 NSCLC; 60.3% with NCI-H460 lung; 89.6% with HOP-92 NSCLC; 67.7% with NCI-H522 lung. Besides, the growth is 65.1% with A549/ATCC NSCLC, 81.7% in the assay on 786-0 renal and 59.1% in the assay with COLO 205 colon.

Turning to `COc1cc2oc(-c3cccc(NC(=O)[C@H](CC(N)=O)NC(=O)OC(C)(C)C)c3)cc(=O)c2c(OC)c1OC`, the growth was 92.7% with NCI-H226 lung; 101% with NCI-H322M lung; 104% in the assay on HOP-62 NSCLC; 89.1% in the assay on NCI-H460 lung; 74.9% in the assay with HOP-92 NSCLC; 73.7% in the assay with NCI-H522 lung. Moreover, the figures for the growth in the assay with A549/ATCC NSCLC, in the assay on 786-0 renal and in the assay with COLO 205 colon were 95%, 88.2% and 109%, respectively.

For the compound `COc1ccc(NC(=O)[C@H](CO)NC(=O)OC(C)(C)C)cc1C(=O)Nc1cccc(C2CC(=O)c3c(cc(OC)c(OC)c3OC)O2)c1` (some centres not stated), the growth is 50.7% with NCI-H23 lung; 83% with HOP-62 NSCLC; 55.3% with NCI-H460 lung; 81.9% in the assay with HOP-92 NSCLC; 31.4% with NCI-H522 lung; 68.8% in the assay with A549/ATCC NSCLC. Further, the growth in the assay on 786-0 renal is 68.3%; with COLO 205 colon, 77.2%.

As to `COc1ccc(NC(=O)[C@@H](N)Cc2ccccc2)cc1C(=O)Nc1cccc(C2CC(=O)c3c(cc(OC)c(OC)c3OC)O2)c1` (some centres not stated), the growth is 69.8% in the assay on NCI-H226 lung; 79.3% in the assay on NCI-H322M lung; 86.8% in the assay with HOP-62 NSCLC; 54.7% in the assay on NCI-H460 lung; 44.4% with HOP-92 NSCLC; 39.6% with NCI-H522 lung. The growth in the assay with A549/ATCC NSCLC is 68.9%; in the assay with 786-0 renal it was 72.2%; with COLO 205 colon it was 78.4%.

Turning to `Cn1cc(-c2nc(N)nnc2-c2c[nH]c3ccc(F)cc23)c2cc(Br)cnc21`, the growth is 1.02% (active) in the assay on NCI-H226 lung; 34.8% in the assay on NCI-H322M lung; 20.1% in the assay on HOP-62 NSCLC; 0.596% (active) in the assay on NCI-H460 lung; -6.31% (active) in the assay on HOP-92 NSCLC; -52.3% (active) with NCI-H522 lung. The growth with A549/ATCC NSCLC was 11.1%; with 786-0 renal it was 5.54% (active); in the assay with COLO 205 colon it was -82.9% (active).

As for `COc1ccc(C(=O)/C=C/c2ccc(OC)c(OCc3ccccc3)c2)cc1OC`, the growth in the assay with NCI-H226 lung was 13.9%; in the assay on NCI-H322M lung it was 13.5%; in the assay on HOP-62 NSCLC, 38.2%; with NCI-H460 lung it was 4.04% (active); with HOP-92 NSCLC, 26.3%; in the assay on NCI-H522 lung, -10.7% (active). Further, the growth in the assay on A549/ATCC NSCLC was 8.7% (active); in the assay on 786-0 renal, 24.5%; in the assay on COLO 205 colon, 20.1%.
